Compound activity from PubChem.
A selection: hits, their analogues and other compounds. The true share with any hit is near 9.4%.
Pf growth 96h: P. falciparum growth inhibition at 96 hour, primary screen for plastid delayed-death inhibitors | P. falciparum luciferase reporter growth, 96 h | 320,000 tested, 6.9% active | Potency, µM (series often up to 28.7 µM), without a hit: top-dose activity change, negative = inhibition, hits mostly inhibitors | AID 504834; also: % is scaled to controls: 0 for no effect and ±100 for the full control effect
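P. falciparum expressing integrated firefly luciferase grown in erythrocytes (2% hematocrit, 0.05% parasitemia final) with compounds for 96 hours at 37 C, 5% CO2. Growth inhibition read as loss of luminescence after adding luciferase detection reagent.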
AMA1-RON2 inh: disrupts binding of P. falciparum AMA1 to RON2; AlphaScreen AMA1-biotinylated RON2 peptide binding; Potency, µM (top dose mostly 58.2 µM), for the others: top-dose activity change, negative = inhibition, most hits filed as inhibitors; 360,000 tested, 0.2% active;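 also: 0% = vehicle wells and -100% = peptide control; nearly all actives have a fitted effect of over 45% in size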
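AMA1 (3D7) with his tag at 25 nM final met compounds first, then biotinylated RON2 peptide at 25 nM; detection used donor plus acceptor beads, 10 µg/mL apiece, read by AlphaScreen after 30 min at room temperature.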
Pf growth 48h: P. falciparum growth inhibition at 48 hours (one generation); P. falciparum luciferase growth in erythrocytes, 48 h; Potency, µM (doses to about 28.7 µM), for the others: at the top dose activity change, negative = inhibition, usual class: inhibitors; 310,000 tested, 5.9% active; AID 504832; also: % is scaled to controls: 0 for no effect and ±100 for the full control effect
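Read-out is firefly luciferase luminescence from an integrated reporter in P. falciparum, so falling signal marks reduced parasite growth. Infected erythrocytes were at 2% hematocrit and 0.1% parasitemia (final) in Albumax-supplemented RPMI 1640.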
SARS PLpro yeast: blocks SARS-CoV papain-like protease in a yeast assay | S. cerevisiae expressing SARS-CoV PLpro, growth rescue | Potency, µM (titrated, usually from 32.9 µM), for the others: at the highest dose activity, positive = growth rescue, most hits filed as activators | 330,000 tested, 0.19% active | AID 485353; calls by dose curve; also: 0% is about no effect; nearly all actives have a fitted effect of over 55% in size
* hit, by the source's call; ? = inconclusive; / = not tested or not shown; [ ] = dose if it differs, or a comment. Unless noted, calls follow the shape of the dose curve; as a rule, active = well fitted curve in the direction sought with a large enough effect; inconclusive = small, poorly fitted or top-dose-only effect, or another doubt; inactive = no such curve, though single readings can be large; an effect the other way counts as inactive or inconclusive. Potency is read from the fitted curve at half-maximal effect.

SMILES	Pf growth 96h	AMA1-RON2 inh	Pf growth 48h	SARS PLpro yeast
CC(C)CC1c2[nH]c3ccccc3c2CCN1CCCn1cccn1 (centres undefined)	13µM*	-13%	?	0%
COC(=O)Cn1ccc2cc(S(=O)(=O)N3CCCCCC3)ccc21	?	-3%	-4%	-1%
Cc1ccc(S(=O)(=O)NC2CCC(C(=O)O)CC2)cc1 (centres undefined)	-20%	-3%	/	3%
Cc1ccc(S(=O)(=O)Cn2nnnc2C(c2ccccc2)N2CCN(c3ccccc3)CC2)cc1 (centres undefined)	?	-6%	13µM*	-3%
C#CCOCCOCCOCCNc1nc(N2CCN(C(=O)CCCCCCCCCCNC(=O)Cn3cc(C[C@@H](C)O)nn3)CC2)nc(N2CCN(C(=O)CCCCCCCCCCNC(=O)[C@@H]([C@H](C)CC)n3cc(CCCCCN)nn3)CC2)n1	?	?	2.3µM*	-5%
C[C@@H](OC(=O)c1[nH]cnc1C(=O)N1CCN(C(=O)OC(C)(C)C)CC1)c1ccccc1	/	-4%	/	5%
Cc1cc(-c2nnc(CCC(=O)NC(C)c3ccccc3Cl)o2)no1 (centres undefined)	23%	-6%	13%	3%
CCn1nc(C)c(CN2CCc3c([nH]c4ccccc34)C2c2ccc(F)c(OC)c2)c1C (centres undefined)	?	40µM*	2.6µM*	-2%
CCOC(=O)c1c(C)n(-c2ccc(C)cc2)c2ccc(OCC(O)CNCC3CCCO3)cc12 (centres undefined)	3.3µM*	-30%	?	-4%
CCn1c(=O)n(CC)c2cc(N3CCCC3)c(NC(=O)c3cccc(OC)c3)cc21	0.74µM*	-18%	?	-5%
Cc1cccc(C2c3[nH]c4ccccc4c3CCN2C(=O)c2ocnc2C)n1 (centres undefined)	?	-19%	18%	0%
CCOC(=O)CSc1nc2sc3c(c2c(=O)n1-c1ccccc1)CCN(C(C)C)C3	0.83µM*	20%	0%[0.00184 µM]	0%
CCCCn1c(C)cc2c(c1=O)[C@H]1O[C@](CCCCN3C(=O)c4ccccc4C3=O)(Cc3ccccc31)O2	?	/	?	-2%[6.58 µM]
COc1ccc(-c2ccc(CN3C(C(C)C)C(=O)N(Cc4cn(Cc5ccco5)nn4)CCS3(=O)=O)cc2)cc1 (centres undefined)	/	34%	/	/
Cc1ccc(NC(=O)c2ccccc2Cl)c(Cl)c1	82%	-3%	/	-3%
COc1ccccc1-c1c(C)oc2c(CN3CCCC(C)C3)c(O)ccc2c1=O (centres undefined)	10µM*	-5%	13µM*	1%
CCOC(=O)c1ccc(N2C(=O)C(CC(=O)NC)N(CCc3ccc(OC)c(OC)c3)C2=S)cc1 (centres undefined)	2%	?	13µM*	-5%
Cc1cc(-c2cc(C(=O)O)c3ccccc3n2)c(C)s1	1.7µM*	-1%	16%	0%
FC(F)(F)C1=CC(c2ccc(Cl)cc2)=NCCN1	2.6µM*	4%	?	-2%
O=S(=O)(c1ccccc1)N1CCN(C(=S)NCCc2ccccc2)CC1	?	-3%	?	4%
Cn1nc(C(=O)Nc2ccc(Cl)c(S(=O)(=O)N3CCOCC3)c2)c2ccccc2c1=O	?	0%	?	2%
COc1cc(/C=C/c2ccc(O)cc2)cc(OC)c1	/	-1%	/	-29%
COc1ccc2c(C)cc(N3CCOCC3)nc2c1	94%	6%	55%	1%
Cc1ccc(-n2[nH]c3c4c(ccc3c2=O)C(=O)c2ccccc2C4=O)cc1	30%	-7%	23%	12%
CCCN=C(C)C1=C(O)c2ccccc2C1=O	154%	-7%	95%	-14%
SMILES	Pf growth 96h	AMA1-RON2 inh	Pf growth 48h	SARS PLpro yeast
Cn1c(=NN=Cc2ccccc2OCCO)sc2ccccc21	/	0%	/	/
CSc1nc(Oc2ccccc2)c2sccc2n1	-7%	46%	-1%	-5%
CCN(CCCNC(=O)CC(C(=O)N1CCc2ccccc21)n1ccnc1)c1cccc(C)c1 (centres undefined)	?	?	10µM*	-4%
CC1C(=O)N(Cc2ccc([N+](=O)[O-])cc2)c2ccccc2N1C(=O)c1c(F)cccc1F (centres undefined)	?	6%	9.3µM*	-2%
COc1cc(-c2nc3ccccc3c(=O)n2N)cc(OC)c1OC	?	3%	13%	5%
COc1ccc2[nH]c(=O)c(CN(Cc3ccco3)C(c3nnnn3Cc3ccccc3)C(C)C)cc2c1 (centres undefined)	3.3µM*	-11%	/	-3%
C=CCC(C#Cc1ccc(C)cc1)N(CC)CC (centres undefined)	-27%	0%	/	1%
COc1ccc(CN(C(=O)c2snc(C(N)=O)c2N)C(C(=O)NC2CCCC2)c2ccc(OC)cc2)cc1 (centres undefined)	-30%	0%	?	-1%
CCCCc1nnc(NC(=O)Cc2ccc(S(=O)(=O)N3CCOCC3)s2)s1	?	41%	10µM*	3%
O=C(O)CSc1nnc(-c2ccco2)o1	?	14%	38%	-5%
Cc1c(Cl)c([N+](=O)[O-])nn1CCCC(=O)NCCc1ccccc1	7.4µM*	0%	41%	0%
CN1CCN(c2ccc(NC(=O)c3ccc(-c4cccc([N+](=O)[O-])c4)o3)cc2)CC1	0%	?	1.5µM*	0%
CN1C(=O)c2ccccc2N(C)C1c1ccc2c(c1)OCO2 (centres undefined)	-24%	1%	10µM*	9%
CC1CCCCC1NC(=O)/C(C#N)=C/c1ccc(F)c(F)c1 (centres undefined)	?	-6%	12µM*	-14%
CCc1ccc2nc(SCC(=O)Nc3ccccc3N3CCOCC3)c(C#N)cc2c1	-54%	-9%	9.3µM*	1%
Cc1cc(C)cc(Oc2ccc(S(=O)(=O)N3CCN(C)CC3)cn2)c1	-6%	-4%	?	-2%
O=C(Nc1cccc(-c2csc(Nc3ccc(Cl)cc3)n2)c1)c1cc([N+](=O)[O-])cc(C(F)(F)F)c1	2.1µM*	-3%	1.7µM*	2%
COc1ccc(C2(c3ccc(OC)cc3)NC(=O)N(CC(=O)NC(C)C)C2=O)cc1	9%	2%	23%	1%
COc1ccccc1NS(=O)(=O)c1cccc(NC(=O)Nc2ccc(Cl)cc2)c1	10µM*	-8%	?	0%
CN(C(=O)c1ccccc1)c1ccccc1C(=O)NCCc1ccccc1	6%	-3%	4%	1%
CCN(CC)c1ccc(NC2=C(Cl)C(=O)c3ccccc3C2=O)cc1	2.9µM*	6.3µM*	40%	-69%
Oc1ccc(COCc2ccc(F)cc2)c2cccnc12	4.1µM*	/	2.9µM*	1%
Cc1ccc(C(=O)N2CCN(c3ccccn3)CC2)cc1	40%	-3%	-17%[5.75 µM]	0%
COc1ccc(/C=N/NC(=O)c2ccccc2OCc2ccccc2)c(OC)c1	11%	-8%	?	-11%
CCCN(CCC)S(=O)(=O)c1ccc(NC(=O)c2cc(C(=O)OC)cc([N+](=O)[O-])c2)cc1	1.9µM*	-4%	?	7%
O=C(CSc1ncnc2scc(-c3ccccc3)c12)N1CCN(Cc2ccc3c(c2)OCO3)CC1	?	-13%	-1%	-8%
CCC(=O)Nc1cc(C(=O)OCC(=O)c2ccccc2Cl)ccc1C	34%	-3%	84%	-1%
